# Test results from PubChem BioAssay (NCI).
# About 79,000 compounds went through this panel and 15% of them were active in at least one assay; those are over-represented in the sample as a whole. Values without a mark were called inactive. Activity calls are given as the source filed them. Cut-off read from the data, not from the text of the source: active = growth inhibition above about 70%; inactive = the rest.
# Columns and labels:
# [1] = NCI Yeast Anticancer Drug Screen. Data for the wt1 strain (AID 149);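 note: 0% = growth of vehicle-treated wt1 cultures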; conditions: S. cerevisiae wt1 strain (SPY 50644) growth inhibition, hits give high values
# Outline: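 Measured: growth of wt1 yeast under compound versus vehicle treatment, reported as inhibition.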
# [2] = NCI Yeast Anticancer Drug Screen. Data for the rad50EPP+ strain (AID 151);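 note: 0% = growth of vehicle-treated control cultures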; conditions: S. cerevisiae rad50 mutant strain, hits give high values
# Outline: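 Exposing the rad50EPP+ strain to each compound, growth was compared with vehicle-only cultures to give inhibition.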
# [3] = NCI Yeast Anticancer Drug Screen. Data for the mgt1 strain (AID 153); conditions: S. cerevisiae mgt1 mutant growth inhibition, hits give high values
# Outline: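 Genetically defined yeast (mgt1) treated with compound; inhibition of growth expressed against vehicle-treated controls.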
# [4] = NCI Yeast Anticancer Drug Screen. Data for the rad50 strain (AID 155);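 note: 0% = growth of vehicle-only cultures of the same strain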; conditions: S. cerevisiae rad50 strain growth inhibition, hits give high values
# Outline: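 Growth of the mutant yeast was measured after compound exposure and referenced to vehicle-treated cultures.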
# [5] = NCI Yeast Anticancer Drug Screen. Data for the mec2-1 strain (AID 157); conditions: S. cerevisiae mec2-1 strain, hits give high values
# Outline: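 Readout is yeast growth inhibition, normalised to vehicle-treated controls, in the mec2-1 strain exposed to compound.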
# [6] = NCI Yeast Anticancer Drug Screen. Data for the rad14 strain (AID 159);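 note: 0% = growth of vehicle-treated control cultures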; conditions: S. cerevisiae rad14 strain growth inhibition, hits give high values
# Outline: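 Here, inhibition of yeast growth was measured after compound exposure, using a strain with a genetic defect in DNA damage repair and vehicle-treated cultures as the reference.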
# [7] = NCI Yeast Anticancer Drug Screen. Data for the sgs1 mgt1 strain (AID 161);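 note: 0% = growth of cultures given vehicle only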; conditions: S. cerevisiae sgs1 mgt1 strain, hits give high values
# Outline: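 Percent growth inhibition was derived by comparing compound-exposed mutant yeast with vehicle-exposed cultures. The strain carries alterations in DNA damage repair.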
# [8] = NCI Yeast Anticancer Drug Screen. Data for the CLN2oe strain (AID 163);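 note: 0% = growth of vehicle-only control cultures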; conditions: S. cerevisiae CLN2oe strain, hits give high values
# Outline: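 Values reflect how much compound exposure reduced yeast growth, referenced to vehicle-exposed cells. Assay organism is a strain with a defined genetic change affecting cell-cycle control.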
# [9] = NCI Yeast Anticancer Drug Screen. Data for the cln2 rad14 strain (AID 165);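 note: 0% = growth equal to vehicle treated cultures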; conditions: S. cerevisiae cln2 rad14 strain, hits give high values
# Outline: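 Relative to vehicle controls, growth inhibition of compound-treated cln2 rad14 yeast was recorded.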
# [10] = NCI Yeast Anticancer Drug Screen. Data for the bub3 strain (AID 167); conditions: S. cerevisiae bub3 mutant strain, hits give high values
# Outline: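 Whole-cell yeast assay. The mutant strain was incubated with compounds, and growth inhibition was determined by comparison with vehicle-treated cells.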
# [11] = NCI Yeast Anticancer Drug Screen. Data for the wt2 strain (AID 169);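 note: 0% = growth of vehicle-treated yeast cultures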; conditions: S. cerevisiae wt2 strain growth inhibition, hits give high values
# Outline: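 Values express reduction in yeast growth under compound treatment, referenced to vehicle-treated cells.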
# [12] = NCI Yeast Anticancer Drug Screen. Data for the mlh1 strain (AID 171);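 note: 0% = growth of vehicle-treated control cultures of the same strain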; conditions: S. cerevisiae mlh1 strain growth inhibition, hits give high values
# Outline: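 Steps: expose the defined-mutant yeast strain to compound; expose a parallel culture to vehicle; measure growth; express compound effect as inhibition relative to the vehicle culture.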
# [13] = NCI Yeast Anticancer Drug Screen. Data for the sgs1 strain (AID 173);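 note: 0% = growth of vehicle-only control cultures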; conditions: S. cerevisiae sgs1 mutant, hits give high values
# Outline: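 Treat defined-mutant yeast with compound; measure growth; calculate inhibition relative to vehicle-treated cells.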
# [14] = NCI Yeast Anticancer Drug Screen. Data for the mlh1 rad18 strain (AID 175); conditions: S. cerevisiae mlh1 rad18 strain growth inhibition, hits give high values
# Outline: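 Test agents were incubated with a yeast strain of defined genotype (DNA damage repair defect). Inhibition of growth was derived by comparison with vehicle-exposed cultures.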
# [15] = NCI Yeast Anticancer Drug Screen. Data for the rad18 strain (AID 177); conditions: S. cerevisiae rad18 mutant growth inhibition, hits give high values
# Outline: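 A genetically defined yeast mutant impaired in DNA damage repair was treated with test compounds, then its growth was measured against cultures receiving vehicle alone.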
# [16] = at 5.0 µM (retest, dose inferred, filed as 0.5)
# [17] = at 50.0 µM (retest, dose inferred, filed as 5.0)
compound,measurement,setting,value
CC(C)OC(CCC#N)c1ccc(Cl)cc1 (stereo not drawn),growth inhibition,[1]; at 1.2 µM,-35%
same,growth inhibition,[1]; at 3.7 µM,-28%
same,growth inhibition,[1]; at 11.0 µM,-24%
same,growth inhibition,[1]; at 33.0 µM,-13%
same,growth inhibition,[1]; at 100.0 µM,4%
same,growth inhibition,[2]; at 1.2 µM,-6%
same,growth inhibition,[2]; at 3.7 µM,1%
same,growth inhibition,[2]; at 11.0 µM,2%
same,growth inhibition,[2]; at 33.0 µM,5%
same,growth inhibition,[2]; at 100.0 µM,20%
same,growth inhibition,[3]; at 1.2 µM,-46%
same,growth inhibition,[3]; at 3.7 µM,-44%
same,growth inhibition,[3]; at 11.0 µM,-41%
same,growth inhibition,[3]; at 33.0 µM,-17%
same,growth inhibition,[3]; at 100.0 µM,7%
same,growth inhibition,[4]; at 1.2 µM,-22%
same,growth inhibition,[4]; at 3.7 µM,-25%
same,growth inhibition,[4]; [16],62%
same,growth inhibition,[4]; at 11.0 µM,-26%
same,growth inhibition,[4]; at 33.0 µM,-6%
same,growth inhibition,[4]; [17],99% (active)
same,growth inhibition,[4]; at 50.0 µM,3.4%
same,growth inhibition,[4]; at 100.0 µM,24%
same,growth inhibition,[5]; at 1.2 µM,-29%
same,growth inhibition,[5]; at 3.7 µM,-28%
same,growth inhibition,[5]; [16],55%
same,growth inhibition,[5]; at 11.0 µM,-18%
same,growth inhibition,[5]; at 33.0 µM,-2%
same,growth inhibition,[5]; [17],99% (active)
same,growth inhibition,[5]; at 50.0 µM,7.95%
same,growth inhibition,[5]; at 100.0 µM,7%
same,growth inhibition,[6]; at 1.2 µM,-22%
same,growth inhibition,[6]; at 3.7 µM,-26%
same,growth inhibition,[6]; at 11.0 µM,-12%
same,growth inhibition,[6]; at 33.0 µM,-6%
same,growth inhibition,[6]; at 100.0 µM,1%
same,growth inhibition,[7]; [16],2%
same,growth inhibition,[7]; [17],-4%
same,growth inhibition,[7]; at 50.0 µM,56%
same,growth inhibition,[8]; at 1.2 µM,11%
same,growth inhibition,[8]; at 3.7 µM,-6%
same,growth inhibition,[8]; at 11.0 µM,14%
same,growth inhibition,[8]; at 33.0 µM,15%
same,growth inhibition,[8]; at 100.0 µM,11%
same,growth inhibition,[9]; [16],48%
same,growth inhibition,[9]; [17],46%
same,growth inhibition,[9]; at 50.0 µM,6.8%
same,growth inhibition,[10]; at 1.2 µM,-18%
same,growth inhibition,[10]; at 3.7 µM,-12%
same,growth inhibition,[10]; [16],44%
same,growth inhibition,[10]; at 11.0 µM,-19%
same,growth inhibition,[10]; at 33.0 µM,5%
same,growth inhibition,[10]; [17],45%
same,growth inhibition,[10]; at 50.0 µM,-1.8%
same,growth inhibition,[10]; at 100.0 µM,4%
same,growth inhibition,[11]; at 1.2 µM,-19%
same,growth inhibition,[11]; at 3.7 µM,-21%
same,growth inhibition,[11]; at 11.0 µM,-17%
same,growth inhibition,[11]; at 33.0 µM,-12%
same,growth inhibition,[11]; at 100.0 µM,12%
same,growth inhibition,[12]; at 1.2 µM,-23%
same,growth inhibition,[12]; at 3.7 µM,-15%
same,growth inhibition,[12]; at 11.0 µM,-16%
same,growth inhibition,[12]; at 33.0 µM,6%
same,growth inhibition,[12]; at 100.0 µM,11%
same,growth inhibition,[13]; at 1.2 µM,-20%
same,growth inhibition,[13]; at 3.7 µM,-11%
same,growth inhibition,[13]; at 11.0 µM,-8%
same,growth inhibition,[13]; at 33.0 µM,17%
same,growth inhibition,[13]; at 100.0 µM,40%
same,growth inhibition,[14]; [16],42%
same,growth inhibition,[14]; [17],100% (active)
same,growth inhibition,[14]; at 50.0 µM,19.9%
same,growth inhibition,[15]; at 1.2 µM,-29%
same,growth inhibition,[15]; at 3.7 µM,-32%
same,growth inhibition,[15]; at 11.0 µM,-24%
same,growth inhibition,[15]; at 33.0 µM,-16%
same,growth inhibition,[15]; at 100.0 µM,0%
